This passage reports binding signal results from paper PMC9838217, “Structure of SALL4 zinc finger domain reveals link between AT-rich DNA binding and Okihiro syndrome”.

Where a chain is given by its changes, count along the chain named.

Holding throughout (experiment): HT-SELEX; high values mean tight binding
Common to all, as to settings: protein: recombinant; vector His6-GST; dsDNA, one strand shown

In one test the target is T1, SALL4 ZFC4 WT (HT-SELEX) (Mus musculus, UniProt Q8BX22 870-940).
T1 sequence: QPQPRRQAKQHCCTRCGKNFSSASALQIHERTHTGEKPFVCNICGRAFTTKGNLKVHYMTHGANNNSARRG
The gist of the method:
(§1)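 Purified recombinant mouse SALL4 zinc finger cluster 4 (residues 870–940, 1 µg) was incubated with library DNA (1.5 µg first cycle, 200 ng later) in 100 µl of 10 mM Tris–HCl pH 7.5, 50 mM NaCl, poly(dI-dC) and DTT for 10 min at room temperature, with Ni2+ bead capture and reselection for up to 6 cycles in triplicate. MiSeq reads were scanned for 6-mers. Binding signal is each canonical k-mer's read fraction as fold change relative to the initial random library.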

Test [1] addresses T2, SALL4 ZFC4 R900W (HT-SELEX) (Mus musculus, UniProt Q8BX22 870-940, R900W).
T2 sequence: T1 sequence with R31W
In short, it runs like this: as §1

The target of test [2] is T3, SALL4 ZFC4 G921D (HT-SELEX) (Mus musculus, UniProt Q8BX22 870-940, G921D).
T3 sequence: T1 sequence with G52D
In short, it runs like this:
as §1

Turning to CTGATC, the binding signal with SALL4 ZFC4 WT (HT-SELEX) was 0.794 ± 0.0362 fold-change vs cycle 0; in test [1] it was 0.948 ± 0.0293 fold-change vs cycle 0; in test [2] it was 1.02 ± 0.0279 fold-change vs cycle 0.
TGGAAA: the results for the binding signal (in the test with SALL4 ZFC4 WT (HT-SELEX); in test [1]; in test [2]) were 1.28 ± 0.069 fold-change vs cycle 0, 1.27 ± 0.0696 fold-change vs cycle 0 and 1.23 ± 0.0625 fold-change vs cycle 0, respectively.
Take ATAACC: the binding signal with SALL4 ZFC4 WT (HT-SELEX) came to 1.63 ± 0.137 fold-change vs cycle 0; in test [1] it was 1.47 ± 0.11 fold-change vs cycle 0; in test [2], 1.38 ± 0.107 fold-change vs cycle 0.
Regarding GGTACA, the values for the binding signal (with SALL4 ZFC4 WT (HT-SELEX); in test [1]; in test [2]) were 0.743 ± 0.0263 fold-change vs cycle 0, 0.823 ± 0.0156 fold-change vs cycle 0 and 0.894 ± 0.0191 fold-change vs cycle 0, respectively.
The like results for GAACAC were, in that order, 0.766 ± 0.0374 fold-change vs cycle 0, 0.901 ± 0.0255 fold-change vs cycle 0 and 0.932 ± 0.0461 fold-change vs cycle 0.
For TGTGAA the same measures were 1.23 ± 0.0362 fold-change vs cycle 0, 1.38 ± 0.0419 fold-change vs cycle 0 and 1.29 ± 0.0621 fold-change vs cycle 0.
As for ACGACC, the binding signal was found to be 0.308 ± 0.026 fold-change vs cycle 0 with SALL4 ZFC4 WT (HT-SELEX), 0.378 ± 0.0333 fold-change vs cycle 0 in test [1] and 0.508 ± 0.0872 fold-change vs cycle 0 in test [2].
The like results for TAGCTA were, in that order, 1.22 ± 0.05 fold-change vs cycle 0, 1.3 ± 0.064 fold-change vs cycle 0 and 1.29 ± 0.0827 fold-change vs cycle 0.
As for CCCAAG, the binding signal was 0.456 ± 0.0184 fold-change vs cycle 0 with SALL4 ZFC4 WT (HT-SELEX), 0.532 ± 0.00725 fold-change vs cycle 0 in test [1] and 0.619 ± 0.0423 fold-change vs cycle 0 in test [2].
The like results for CTTCCC were, in that order, 0.499 ± 0.032 fold-change vs cycle 0, 0.599 ± 0.0427 fold-change vs cycle 0 and 0.656 ± 0.0665 fold-change vs cycle 0.
The like results for CGTATC were, in that order, 0.723 ± 0.0291 fold-change vs cycle 0, 0.818 ± 0.0282 fold-change vs cycle 0 and 0.89 ± 0.0234 fold-change vs cycle 0.
The like results for ATCATG were, in that order, 1.38 ± 0.03 fold-change vs cycle 0, 1.48 ± 0.0158 fold-change vs cycle 0 and 1.4 ± 0.0239 fold-change vs cycle 0.
Consider AAAGGC, for which the binding signal with SALL4 ZFC4 WT (HT-SELEX) turned out to be 0.475 ± 0.0422 fold-change vs cycle 0; in test [1], 0.571 ± 0.0175 fold-change vs cycle 0; in test [2] it was 0.688 ± 0.0599 fold-change vs cycle 0.
Turning to ACTTAG, the binding signal with SALL4 ZFC4 WT (HT-SELEX) was found to be 1.38 ± 0.0593 fold-change vs cycle 0; in test [1], 1.56 ± 0.0417 fold-change vs cycle 0; in test [2] it was 1.42 ± 0.0798 fold-change vs cycle 0.
For GTAATA the same measures were 2.33 ± 0.177 fold-change vs cycle 0, 2.09 ± 0.144 fold-change vs cycle 0 and 1.81 ± 0.189 fold-change vs cycle 0.
For CACCAC, the binding signal stood at 0.402 ± 0.0296 fold-change vs cycle 0 with SALL4 ZFC4 WT (HT-SELEX), 0.465 ± 0.0324 fold-change vs cycle 0 in test [1] and 0.587 ± 0.0576 fold-change vs cycle 0 in test [2].
The like results for AGTTCA were, in that order, 1.42 ± 0.0499 fold-change vs cycle 0, 1.55 ± 0.0608 fold-change vs cycle 0 and 1.44 ± 0.0878 fold-change vs cycle 0.
For CCAGTA the same measures were 0.785 ± 0.049 fold-change vs cycle 0, 0.922 ± 0.0301 fold-change vs cycle 0 and 0.962 ± 0.0332 fold-change vs cycle 0.
For CAGGTA the same measures were 0.825 ± 0.0117 fold-change vs cycle 0, 0.927 ± 0.0176 fold-change vs cycle 0 and 0.973 ± 0.0448 fold-change vs cycle 0.
With GTACAC, the binding signal with SALL4 ZFC4 WT (HT-SELEX) was found to be 0.768 ± 0.0559 fold-change vs cycle 0; in test [1] it was 0.868 ± 0.0144 fold-change vs cycle 0; in test [2], 0.9395 ± 0.00736 fold-change vs cycle 0.
For ATATGG, the values for the binding signal (in the test with SALL4 ZFC4 WT (HT-SELEX); in test [1]; in test [2]) were 1.44 ± 0.131 fold-change vs cycle 0, 1.33 ± 0.0761 fold-change vs cycle 0 and 1.28 ± 0.0676 fold-change vs cycle 0, respectively.
TACAGA: the binding signal with SALL4 ZFC4 WT (HT-SELEX) was determined as 1.3 ± 0.0338 fold-change vs cycle 0; in test [1], 1.38 ± 0.0448 fold-change vs cycle 0; in test [2], 1.33 ± 0.0789 fold-change vs cycle 0.
In the case of CTTTGC, the binding signal in the test with SALL4 ZFC4 WT (HT-SELEX) was 0.581 ± 0.0144 fold-change vs cycle 0; in test [1], 0.663 ± 0.0189 fold-change vs cycle 0; in test [2] it was 0.743 ± 0.024 fold-change vs cycle 0.
Regarding CTGGTC, the binding signal with SALL4 ZFC4 WT (HT-SELEX) was 0.403 ± 0.00696 fold-change vs cycle 0; in test [1] it was 0.499 ± 0.0159 fold-change vs cycle 0; in test [2], 0.601 ± 0.0523 fold-change vs cycle 0.
Consider CTTGCA, for which the binding signal was 0.697 ± 0.0262 fold-change vs cycle 0 with SALL4 ZFC4 WT (HT-SELEX), 0.7756 ± 0.00768 fold-change vs cycle 0 in test [1] and 0.856 ± 0.0345 fold-change vs cycle 0 in test [2].
The like results for GAATTA were, in that order, 2.39 ± 0.113 fold-change vs cycle 0, 1.95 ± 0.0992 fold-change vs cycle 0 and 1.75 ± 0.12 fold-change vs cycle 0.
Turning to ACGCAT, the binding signal is 0.526 ± 0.0513 fold-change vs cycle 0 with SALL4 ZFC4 WT (HT-SELEX), 0.556 ± 0.0269 fold-change vs cycle 0 in test [1] and 0.714 ± 0.0322 fold-change vs cycle 0 in test [2].
Turning to AATAAA, the binding signal in the test with SALL4 ZFC4 WT (HT-SELEX) is 3.71 ± 0.274 fold-change vs cycle 0; in test [1], 2.68 ± 0.197 fold-change vs cycle 0; in test [2] it was 2.21 ± 0.297 fold-change vs cycle 0.
On to AATGGG, for which the binding signal in the test with SALL4 ZFC4 WT (HT-SELEX) worked out at 0.774 ± 0.0508 fold-change vs cycle 0; in test [1], 0.854 ± 0.0662 fold-change vs cycle 0; in test [2], 0.883 ± 0.0427 fold-change vs cycle 0.
In the case of CCTCTC, the values for the binding signal (with SALL4 ZFC4 WT (HT-SELEX); in test [1]; in test [2]) were 0.497 ± 0.0203 fold-change vs cycle 0, 0.586 ± 0.028 fold-change vs cycle 0 and 0.687 ± 0.045 fold-change vs cycle 0, respectively.
